The assay concerns NEK6. The note with it: concentration: 1 μM, replicates: in singlicate; n = 1.
Take `O=C(O)C(F)(F)F.O=C(O)C(F)(F)F.O=c1[nH]ccc2nc(N[C@@H]3CCCNC3)nc(Nc3ccc(S(=O)(=O)N4CCOCC4)cc3)c12` [GSK2177277]: the “%Inh” value worked out at 46%.

Consider `COc1cc(Nc2nccc(N3CCC(NC(=O)c4cc5ccccc5s4)C3)n2)cc(OC)c1OC` (centres unmarked) [GSK1379760], for which the “%Inh” value is on record as 27%.

As to `CN1CCN(Cc2cccc(-c3ccc4c(Nc5ccc(Oc6ccccc6)cc5)ccnc4c3)c2)CC1` [GW578342], the “%Inh” value turned out to be 0%.

As for `Fc1ccc(-c2ncn(C3CCNCC3)c2-c2ccnc(Oc3ccc(-c4ccccc4)cc3)n2)cc1` [SB-245391], the “%Inh” value is recorded as 17%.

For `Cc1ccc(S(=O)(=O)Nc2ccc(Nc3nccc(Nc4cccc5[nH]ncc45)n3)cc2)cc1` [GSK581271], the “%Inh” value turned out to be 0%.

Regarding `COC(=O)Nc1nc2ccc(Oc3ccc(NC(=O)Nc4cc(C(F)(F)F)ccc4F)cc3)cc2n1C.Cl` [GW692089], the “%Inh” value was determined as 0%.

In the case of `O=C(Nc1n[nH]c2nc(-c3ccc(O)cc3)ccc12)C1CC1` [SB-710363], the “%Inh” value is on record as 0%.

Take `CNC(=O)c1ccccc1Nc1nc(Nc2ccc(N3CCOCC3)cc2)ncc1Cl.Cl` [GSK1576028]: the “%Inh” value was found to be 98.6%.

For the compound `Cl.NC(=O)c1cccc(Nc2nccc(Nc3ccc(Oc4c(Cl)cccc4Cl)c(Cl)c3)n2)c1` [GW659009], the “%Inh” value worked out at 86%.

For the compound `COc1cc(Nc2nccc(-c3c(-c4cccc(NC(=O)c5c(F)cccc5F)c4)nn4ccccc34)n2)cc(OC)c1OC` [GSK323521], the “%Inh” value amounted to 25%.

Turning to `Cn1cc(-c2ccc3c(c2)CCN3C(=O)Cc2cccc(F)c2)c2c(N)ncnc21` [GSK2603358], the “%Inh” value is 0%.

The values above are taken from paper PMC5540273 (PLoS ONE, 2017).
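Further: KINOMEscan kinase panel screen.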
